An excerpt weighted towards active compounds, which were near 1.1% of everything screened.
AmpC inh no detg: blocks E. coli AmpC beta-lactamase in detergent-free assay; Potency, µM (titrated, usually from 57.1 µM), for inactives: at the highest dose activity change, negative = inhibition, actives largely listed as inhibitors; AmpC nitrocefin hydrolysis, absorbance 480 nm, 0.0001% Triton; AID 485341; 330,000 compounds, 0.52% hits; P00811;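 further: plate controls were no compound for no effect and no enzyme for full effect; nearly all actives have a fitted effect of over 20% in size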
Target sequence (P00811 whole entry, looked up): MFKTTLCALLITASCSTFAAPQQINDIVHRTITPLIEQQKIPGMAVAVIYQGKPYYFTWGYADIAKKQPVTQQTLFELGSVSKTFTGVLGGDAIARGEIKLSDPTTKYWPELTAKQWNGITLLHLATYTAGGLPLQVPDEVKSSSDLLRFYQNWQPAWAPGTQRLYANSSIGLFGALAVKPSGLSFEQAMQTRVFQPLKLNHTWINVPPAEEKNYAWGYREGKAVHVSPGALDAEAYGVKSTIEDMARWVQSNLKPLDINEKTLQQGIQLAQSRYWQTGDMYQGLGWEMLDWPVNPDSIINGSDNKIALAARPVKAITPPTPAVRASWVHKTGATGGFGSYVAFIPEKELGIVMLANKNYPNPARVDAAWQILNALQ
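AmpC (5.3 nM in the dispensed reagent) in 20 mM phosphate pH 7.0 with 0.01% (detergent screen) or 0.0001% Triton X-100 was preincubated with compounds for 15 min at room temperature. Nitrocefin was then added from an 800 uM solution, and hydrolysis was followed at 480 nm.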
VACV mCherry inh: vaccinia inhibition (mCherry reporter); AID 720579; 310,000 compounds, 0.63% hits; Potency, µM (highest dose often 36.5 µM), for the others: at the highest dose activity change, negative = inhibition, most hits filed as inhibitors; Vaccinia virus mCherry reporter infection, fluorescence; calls by dose curve; tested in A549 cells; further: nearly all actives have a fitted effect of over 35% in size
Vaccinia Venus: inhibitors of vaccinia virus (Venus reporter); Potency, µM (highest dose often 36.5 µM), for inactives: top-dose activity change, negative = inhibition, hits mostly inhibitors; 330,000 compounds, 0.46% hits; Vaccinia virus Venus reporter expression, fluorescence; calls by dose curve; tested in A549 cells; further: nearly all actives have a fitted effect of over 30% in size
AmpC inh detg: inhibitors of E. coli AmpC beta-lactamase with detergent; AmpC hydrolysis of nitrocefin, absorbance 480 nm, 0.01% Triton; Potency, µM (highest dose often 114 µM), inactives show at the highest dose activity change, negative = inhibition, actives largely listed as inhibitors; 370,000 compounds, 0.041% hits; AID 485294;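 further: 0% = no-compound wells and -100% = no-enzyme wells; nearly all actives have a fitted effect of over 25% in size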
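20 mM phosphate pH 7.0 + 0.01% (detergent screen) or 0.0001% Triton X-100; 5.3 nM AmpC reagent; cpd preinc 15 min RT; nitrocefin (800 uM stock) to start; A480 q20 s × 4 min; Activity was normalised to no-enzyme and no-compound control wells.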
An asterisk follows results filed as active; i = inactive; ? = inconclusive; nt = not tested or not shown; [ ] = dose if it differs, or a comment. Unless noted, the call rests on the fitted dose curve; in most records, active means well fitted curve in the direction sought with a large enough effect; inconclusive means small, poorly fitted or top-dose-only effect, or another doubt; inactive means no such curve, though single readings can be large; an effect the other way counts as inactive or inconclusive. Unless noted, on the % scale 0 is the no-effect control and ±100 the full control effect; potency means the concentration at half of the fitted maximal effect.

SMILES	AmpC inh no detg	VACV mCherry inh	Vaccinia Venus	AmpC inh detg
C#CCn1cc(/C=C2\NC(=O)NC2=O)c2ccccc21	-11.0%	4.47µM*	-20.2%	3.8%
CCCCOc1ccc(-c2nnn(CC(=O)NCCc3c[nH]c4ccccc34)n2)cc1	0.282µM*	?	?	0.3%
COc1cccc(/C=N/Nc2ncnc(Cl)c2N)c1O	-23.0%	3.55µM*	5.01µM*	?
N=c1ccn2c(n1)OC1C(O)C(CO)OC12 (stereo not drawn)	-2.9%	28.2µM*	?	-7.5%
O=C(Nc1ccc(F)cc1)c1nn(-c2ccccc2)c(=O)cc1Cl	-10.7%	?	28.2µM*	1.8%
COCc1c(C(=O)N2CCCCC2c2cccnc2)cnn1-c1ncc2c(n1)-c1ccccc1CCC2 (stereo not drawn)	nt	-19.8%	-3.7%	nt
CCc1ccc(NC(=O)CSc2nc(NS(=O)(=O)c3ccccc3)cc(=O)[nH]2)cc1	-24.8%	8.91µM*	-2.9%	-7.1%
CCOc1cc(C(=O)CSc2nnc(CNc3ccc(Cl)cc3)o2)ccc1NC(=O)CC	-15.6%	?	12.6µM*	5.4%
CCN(CC)C(=O)[C@H]1CC(CC(=O)NCc2cccc(C(F)(F)F)c2)C(=O)N2CCc3c([nH]c4ccc(OC)cc34)[C@]12C (stereo partly drawn)	202.8%	10µM*	?	nt
CS(=O)(=O)N1CCN(c2ccccc2NC(=S)NC(=O)c2cccs2)CC1	-15.6%	-11.2%	0.0%	-1.7%
Cc1ccc(S(=O)(=O)NCc2ccc3c(c2)cc(C)n3C)cc1	25.1µM*	21.5%	24.6%	?
C=C1C(=O)OC2CC1C(O)CC(C)=CCCC(C)=CC(O)CC2C (stereo not drawn)	nt	?	11.2µM*	nt
COc1ccc2nc(C)cc(N/N=C/c3cccc(OC)c3O)c2c1	1.7%	1µM*	?	-4.3%
C=C[C@]1(C)C=C2CC[C@H]3[C@@](C)(CCC[C@@]3(C)C(=O)O)[C@@H]2CC1	-31.3%	i	-17.5%	nt
O=C(Cc1ncc(C(F)(F)F)cc1Cl)Nc1ccc(F)cc1	0.159µM*	nt	17.7%	0.8%
O=C(Cc1nc2ccccc2[nH]1)N1CCC(n2c(C3CCC3)nc3cccnc32)CC1	nt	i	0.0%	nt
CCOCCCNC(=O)c1cc(C)nn1-c1ccccc1	3.16µM*	i	-5.0%	?
Cc1ccccc1C(=O)Nc1cccc(-c2nnc(SCC(=O)NCc3ccco3)n2C)c1	nt	-16.1%	-14.8%	nt
Cc1cc(C)cc(NC(=S)NCc2ccc3[nH]c4c(c3c2)CCCC4)c1	31.6µM*	?	-4.9%	-6.9%
COc1cc(=O)n2c(c1C(=O)N(C)Cc1cscn1)CCN(Cc1ccc3c(c1)OCCO3)CC2	nt	-16.7%	0.0%	nt
O=C(CSc1ccc2nnc(-c3cccnc3)n2n1)N1CCc2ccccc21	-8.0%	nt	nt	?
COc1ccc(C)cc1NC(=O)NNC(=O)c1cc2ccccc2cc1O	6.31µM*	nt	nt	-0.3%
COc1cc(=O)n2c(c1C(=O)NCc1ccc3c(c1)OCO3)CCN(C(=O)c1ccc(C)cc1)CC2	nt	i	0.0%	nt
O=C(/C=C/c1ccccc1)CCN1CCOCC1	nt	10µM*	?	nt
O=C(Cn1cccn1)N1CCOc2c(cc(-c3ncc(C(F)(F)F)cc3Cl)cc2OCC2CCCO2)C1 (stereo not drawn)	nt	i	-13.8%	nt
SMILES	AmpC inh no detg	VACV mCherry inh	Vaccinia Venus	AmpC inh detg
C[n+]1c2cc(N)ccc2cc2ccc(N)cc21	nt	5.62µM*	?	nt
CCC[n+]1c(/C=C/c2c(OC)cc(OC)cc2OC)ccc2ccccc21	nt	10µM*	105.8%	nt
Cc1ccc(NC(=O)c2cc(-c3ccccc3)nn2-c2ccccc2)cc1	-18.2%	-6.5%	-18.4%	-6.0%
Cc1ccccc1-c1cccc(CN2CCc3nnc(C(NS(C)(=O)=O)C(C)C)n3CC2)c1 (stereo not drawn)	nt	-5.4%	-5.2%	nt
CCN1CCN(C(=O)c2sc3ncnc(NCC4CCCO4)c3c2C)CC1 (stereo not drawn)	nt	-10.3%	-4.4%	nt
CCCCCCCCCCCCCCCC(=O)NCCc1c[nH]c2ccccc12	-15.5%	-1.4%	-3.2%	6.2%
COc1cc(NC(=O)c2cc3ccccc3cc2O)c(OC)cc1Cl	3.55µM*	nt	nt	-5.4%
CCc1ccc(C2=NN(c3ccc(S(N)(=O)=O)cc3)C(c3ccc(F)cc3)C2)cc1 (stereo not drawn)	0.199µM*	?	?	-0.1%
Cc1nn(-c2ccccc2)cc1/C=N/O	-12.0%	nt	nt	-12.5%
O=C(C[C@H]1C[C@H](C(=O)N2CCCCC2)[C@@]2(CCc3ccccc3)c3[nH]c4ccc(Cl)cc4c3CCN2C1=O)NCCCn1ccnc1	5.7%	-19.8%	11.2µM*	nt
Cc1noc(C)c1CCC(=O)N1CCOc2ccc(CN3CCN(c4ccccn4)CC3)cc2C1	nt	?	-24.4%	nt
OC(c1ccc2c(c1)CN(Cc1cccn1-c1ncccn1)CCO2)C1CCCCC1 (stereo not drawn)	nt	-14.6%	-14.9%	nt
CCOc1ccc(-c2cn(-c3ccccc3OC)c(=S)[nH]2)cc1	-32.2%	-27.7%	-18.1%	4.6%
CC1CCc2c(sc3ncn(CC(=O)N=Nc4c(O)[nH]c5ccccc45)c(=O)c23)C1 (stereo not drawn)	-7.5%	nt	nt	-6.8%
COc1cc(C2c3cc4c(cc3C(O)[C@H]3COC(=O)C23)OCO4)cc(OC)c1OC (stereo partly drawn)	nt	-18.1%	-20.2%	nt
Cn1c(SCC(=O)Nc2nccs2)nnc1-c1ccc(S(=O)(=O)N2CCCC2)cc1	-14.8%	nt	nt	-11.5%
COc1ccc(CCn2c(O)cc3nn(-c4nc5ccccc5s4)c(=O)c-3c2C)cc1	10µM*	i	-6.5%	2.2%
O=C(Nc1cccc2ccccc12)OC1C=CS(=O)(=O)C1 (stereo not drawn)	-17.8%	11.2µM*	?	?
O=C(Nc1ccccc1)Nc1cc(Cl)cc(Cl)c1	-51.8%	nt	11.2µM*	-6.8%
O=C1C2C3C=CC(CC3)C2C(=O)N1c1ccccc1 (stereo not drawn)	-9.1%	nt	nt	?
O=C(c1cnn(-c2nccc(-c3ccccc3F)n2)c1C1CC1)N1CCN(CCO)CC1	nt	-8.7%	-10.7%	nt
COC(=O)c1cccc(NC(=O)/C=C/c2ccc([N+](=O)[O-])cc2)c1	-24.7%	-7.9%	-4.3%	-12.3%
COc1ccc(OCCNc2c([N+](=O)[O-])c(=O)oc3ccccc23)cc1	28.2µM*	-10.9%	-14.9%	?
CC[C@]1(c2cccc(C)c2)C(=O)N(C(=O)OC)N1C(=O)OC	-14.9%	11.2µM*	?	-4.4%
O=C(COC(=O)c1ccccc1Nc1ccccc1)Nc1ccccc1	7.08µM*	-23.3%	-17.0%	?
SMILES	AmpC inh no detg	VACV mCherry inh	Vaccinia Venus	AmpC inh detg
CCSc1nc2ccccc2n1CC(N)=O	-17.3%	nt	nt	?
CC(NC(=O)Nc1ccc(Cl)cc1)c1ccccc1 (stereo not drawn)	-45.4%	nt	nt	-16.3%
O=C1[C@H](Cc2ccccc2)NC/C=C\C[C@@H](c2ccc(Cl)cc2)N1Cc1ccccc1	nt	-0.2%	-12.7%	nt
Cc1ccc2ncnc(NCc3ccco3)c2c1	nt	16.7%	-26.8%	nt
CC(C)c1ccc(C(=O)NC(=S)Nc2ccc3[nH]c(=O)[nH]c3c2)cc1	8.91µM*	-21.8%	-1.7%	0.7%
COCCCNC(=O)CS(=O)(=O)Cc1nc(-c2cccc(OC)c2)oc1C	8.6%	nt	nt	-14.8%
COc1cc([C@@H]2c3cc4c(cc3C[C@H]3COC(=O)[C@@H]32)OCO4)cc(OC)c1O	nt	10µM*	?	nt

Compound activity deposited in PubChem BioAssay by National Center for Advancing Translational Sciences (NCATS).
